# Results from the supplement of paper PMC9794691.
# Test system: PC9
# Test: area under confluence curve of compound monotherapy; compare to DMSO control AUC of the same experiment (AUC (confluence x time, arbitrary))
# Conditions: 300 nM; DMSO control AUC in same experiment: 49143
# Description: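 compare to DMSO control AUC of the same experiment; Monotherapy arm of the osimertinib DTP screen: EGFR-mutant NSCLC cells were treated with the test compound alone at a fixed dose (highest dose with <50% inhibition of parental cells, or 1 uM), then switched to drug-free medium at the DTP stage. IncuCyte confluence was tracked and AUC computed in Prism. AUC scale depends on experiment duration, so each row carries the same-experiment DMSO control AUC (monotherapy activity = DMSO AUC minus monotherapy AUC). The monotherapy value is shared between screen formats.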
row,SMILES,area under confluence curve
1,Oc1nc(-c2ccc(C(F)(F)F)cc2)nc2c1CSCC2,49300

# Same assay, conditions: 300 nM; DMSO control AUC in same experiment: 49189
row,SMILES,area under confluence curve
1,Cn1cnc2c(F)c(Nc3ccc(Br)cc3Cl)c(C(=O)NOCCO)cc21 [Selumetinib],49700

# Same assay, conditions: 1000 nM; DMSO control AUC in same experiment: 21594
row,SMILES,area under confluence curve
1,COc1nn(C)cc1Nc1nccc(-c2c[nH]c3c(NC(=O)[C@@H](C)N4CCN(C)CC4)cccc23)n1,20800

# Same assay, conditions: 1000 nM; DMSO control AUC in same experiment: 22064
row,SMILES,area under confluence curve
1,O=C(c1cc(Cc2n[nH]c(=O)c3ccccc23)ccc1F)N1CCN(C(=O)C2CC2)CC1 [Olaparib],20000
2,CCc1cc2c(cc1N1CCC(N3CCOCC3)CC1)C(C)(C)c1[nH]c3cc(C#N)ccc3c1C2=O [Alectinib],16200

# Same assay, conditions: 1000 nM; DMSO control AUC in same experiment: 29345
row,SMILES,area under confluence curve
1,CS(=O)(=O)CCNCc1ccc(-c2ccc3ncnc(Nc4ccc(OCc5cccc(F)c5)c(Cl)c4)c3c2)o1 [Lapatinib],20900

# Same assay, conditions: 1000 nM; DMSO control AUC in same experiment: 30578
row,SMILES,area under confluence curve
1,Cc1nc2nc(C)c(O[C@@H]3CCN(c4ccc(-c5ccc(CN6CCOCC6)nn5)cc4)C3)c(C)n2n1,30800

# Same assay, conditions: 1000 nM; DMSO control AUC in same experiment: 30604
row,SMILES,area under confluence curve
1,O=C(c1cc(Cc2n[nH]c(=O)c3ccccc23)ccc1F)N1CCN(C(=O)C2CC2)CC1 [Olaparib],30200

# Same assay, conditions: 1000 nM; DMSO control AUC in same experiment: 31219
row,SMILES,area under confluence curve
1,CN(C)C/C=C/C(=O)Nc1ccc(C(=O)Nc2cccc(Nc3ncc(Cl)c(-c4c[nH]c5ccccc45)n3)c2)cc1,31000

# Same assay, conditions: 1000 nM; DMSO control AUC in same experiment: 31840
row,SMILES,area under confluence curve
1,CCOC(=O)c1ccnc(CNCC(=O)N(CC)CCN(C)C)c1,30800
